# A selection: hits, their analogues and other compounds. The true share with any hit is near 6.9%.
# BAZ2B inh = blocks human BAZ2B. AlphaScreen BAZ2B-H3K14Ac peptide displacement. Q9UIF8. Potency, µM (series often up to 114 µM), for the others: at the top dose activity change, negative = inhibition, most hits filed as inhibitors. actives 4.4% (n = 360,000); further: on the % scale 0 is the no-effect control and ±100 the full control effect; nearly all actives have a fitted effect of over 60% in size
#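 Compounds, titrated to a top concentration of 110 uM, were incubated 30 min at room temperature with preformed BAZ2B/acetyl-K14 H3 peptide complex (50 nM each). Proximity signal was measured by AlphaScreen after 20 min with beads.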
# PLK1 PBD inh = inhibitors of human PLK1 polo-box domain binding; actives 2.8% (n = 360,000); P53350; Plk1 PBD binding of FITC phosphopeptide, fluorescence polarization; Potency, µM, inactives show max response, negative = inhibition, usual class: inhibitors; AID 720504; further: series mostly up to about 57 µM; on the % scale 0 is the no-effect control and ±100 the full control effect; nearly all actives have a fitted effect of over 65% in size
# HP1b binding inh = blocks HP1-beta chromodomain binding to methylated histone tails; P83916; AlphaScreen HP1-beta / biotin-H3K9me3 peptide binding; Potency, µM (top dose mostly 114 µM), inactives show at the top dose activity change, negative = inhibition, actives largely listed as inhibitors; actives 0.56% (n = 390,000); AID 540317; further: nearly all actives have a fitted effect of over 70% in size
# Target sequence (P83916 whole entry, looked up): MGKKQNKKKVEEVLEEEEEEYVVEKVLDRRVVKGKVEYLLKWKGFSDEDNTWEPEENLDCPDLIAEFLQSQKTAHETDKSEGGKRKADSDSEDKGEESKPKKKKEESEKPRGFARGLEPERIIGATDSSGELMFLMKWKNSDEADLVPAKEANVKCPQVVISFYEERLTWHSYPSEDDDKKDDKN
#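 Compound inhibition of the preformed complex between 50 nM HP1-beta and 50 nM biotinylated H3K9me3 peptide was read by AlphaScreen. Buffer was PBS pH 7.4 with 0.01% Tween-20. Incubations ran 30 min at room temperature, with 10 ug/mL donor/acceptor beads.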
# JMJD2A Tudor = blocks the human JMJD2A Tudor domain; AID 504339; Potency, µM (titrated, usually from 114 µM), for the others: at the highest dose activity change, negative = inhibition, most hits filed as inhibitors; O75164; AlphaScreen JMJD2A-Tudor / H3K4me3 peptide binding; actives 4.4% (n = 390,000); further: on the % scale 0 is the no-effect control and ±100 the full control effect; nearly all actives have a fitted effect of over 50% in size
# VDR inh = inhibitors of human vitamin D receptor. P11473. VDR-SRC2-3 peptide fluorescence polarization, 2 h. Potency, µM, inactives show max response, negative = inhibition, actives largely listed as inhibitors. actives 0.93% (n = 400,000). AID 504847; further: on the % scale 0 is the no-effect control and ±100 the full control effect
# Target sequence (P11473 whole entry, looked up): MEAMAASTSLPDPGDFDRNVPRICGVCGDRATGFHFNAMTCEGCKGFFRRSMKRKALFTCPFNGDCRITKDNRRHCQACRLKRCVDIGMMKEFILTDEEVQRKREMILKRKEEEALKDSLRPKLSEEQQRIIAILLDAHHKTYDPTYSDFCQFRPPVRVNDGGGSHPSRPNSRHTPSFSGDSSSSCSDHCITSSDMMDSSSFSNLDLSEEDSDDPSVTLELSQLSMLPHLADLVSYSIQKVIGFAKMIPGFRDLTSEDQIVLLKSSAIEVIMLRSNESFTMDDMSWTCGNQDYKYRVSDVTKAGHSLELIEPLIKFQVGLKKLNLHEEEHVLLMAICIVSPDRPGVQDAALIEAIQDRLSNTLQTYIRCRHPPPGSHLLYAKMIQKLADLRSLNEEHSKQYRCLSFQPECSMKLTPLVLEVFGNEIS
#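 Measured by FP: displacement of SRC2-3 coactivator peptide from VDR by library compounds, following a two-hour ambient incubation.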
# L3MBTL1 block = blocks human L3MBTL1. Q9Y468. Potency, µM (series often up to 57.1 µM), without a hit: top-dose activity, negative = inhibition, usual class: inhibitors. AlphaScreen L3MBTL1–H3K9me1 peptide binding. actives 0.66% (n = 230,000); further: on the % scale 0 is the no-effect control and ±100 the full control effect; nearly all actives have a fitted effect of over 60% in size
#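 L3MBTL1 (50 nM) pre-complexed 30 min with biotinylated H3(1-15)K9me1 peptide (75 nM), then compounds added for 30 min at room temperature; AlphaScreen streptavidin donor/nickel chelate acceptor beads (10 ug/mL final) read after 30 min dark incubation.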
# VDR inh confirm = inhibits human vitamin D receptor, primary hit validation | shares compounds with VDR inh | VDR-coactivator inhibition assay, qHTS confirmation | Potency, µM, most hits filed as inhibitors | actives 89% (n = 840) | AID 602199
# VDR FP = blocks human VDR-coactivator binding in fluorescein assay. shares compounds with VDR inh. VDR-coactivator binding, fluorescein fluorescence polarization. Potency, µM (series often up to 57.1 µM), inactives show at the top dose activity change, negative = inhibition, usual class: inhibitors. actives 48% (n = 840)
# VDR bla = inhibits human VDR in beta-lactamase reporter cells. actives 23% (n = 840). shares compounds with VDR inh. Potency, µM (doses to about 46.1 µM), for inactives: at the top dose activity change, negative = inhibition, most hits filed as inhibitors. VDR beta-lactamase reporter cells, FRET ratio; cells co-treated with VDR agonist LG190178; further: on the % scale 0 is the no-effect control and ±100 the full control effect
# VDR cytotox = counter-screen for vitamin D receptor inhibitors: cytotoxicity. shares compounds with VDR inh. cytotoxicity counter-screen, cell viability, qHTS. Potency, µM (titrated, usually from 48.3 µM), without a hit: at the top dose activity change, negative = cytotoxicity, actives largely listed as cytotoxic. actives 18% (n = 840). AID 602204;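 further: plate controls were DMSO for no effect and high-concentration cycloheximide for full effect; nearly all actives have a fitted effect of over 75% in size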
# Numbers without * were called inactive; ? = inconclusive; . = no result given; [ ] = another dose, or the depositor's remark. The call rests on the fitted dose curve; in most records, active means well fitted curve in the direction sought with a large enough effect; inconclusive means small, poorly fitted or top-dose-only effect, or another doubt; inactive means no such curve, though single readings can be large; an effect the other way counts as inactive or inconclusive. Potency means the concentration at half of the fitted maximal effect.
SMILES,BAZ2B inh,PLK1 PBD inh,HP1b binding inh,JMJD2A Tudor,VDR inh,L3MBTL1 block,VDR inh confirm,VDR FP,VDR bla,VDR cytotox
COc1cc(CNC(=O)c2cc(-c3ccccc3)n[nH]2)cc(OC)c1OC,-11%,.,36%,-2%,4%,.,.,.,.,.
Cc1nc2ccc(N=NN(C)C)cc2[nH]1,-21%,-12%,16µM*,-23%,50µM*,4%,21*,?,7%,?
CCCOc1ccc(/C=C2/C(=O)ON=C2C)cc1OCC,-8%,1.7µM*,26%,-8%,?,.,13*,7.1µM*,?,-27%
CS(=O)(=O)c1ccc(C(=O)OCc2nnc(-c3ccc(Cl)cc3)o2)cc1[N+](=O)[O-],?,-25%,-2%,-21%,25µM*,.,5.6*,2.2µM*,15µM*,?
CC1(C)CC(=O)C(/C=N/c2ccccn2)=C(O)C1,-33%,-1%,24%,-2%,2%,9%,.,.,.,.
COc1ccc(OC)c(NC(=O)c2nc(S(=O)(=O)Cc3ccccc3)ncc2Cl)c1,-35%,?,-13%[57 µM],-18%,10µM*,.,12*,?,8.2µM*,8.2µM*
Cc1ccc(C(C2=C(O)CC(C)(C)CC2=O)C2C(=O)CC(C)(C)CC2=O)s1 (stereo not drawn),-21%,4.7µM*,32%,-15%,50µM*,2%,11*,7.9µM*,22%,?
CC1Sc2ccc(C(=O)O)cc2NC1=O (stereo not drawn),-7%,-7%,27%,-9%[57.1 µM],-2%,.,.,.,.,.
CCN1CCN(C(=S)NC(=O)/C=C/c2cccs2)CC1,-3%,-1%,28%,-10%,-2%,16%,.,.,.,.
COc1ccc(Br)cc1S(=O)(=O)NCc1ccccn1,0%,-15%,30%,-7%,-12%,-3%,.,.,.,.
c1cncc(-c2nc(-c3ccc4c(c3)OCO4)cs2)c1,-8%,-3%,20%,-28%,-6%,1%,.,.,.,.
CC(O)(c1ccc(F)c(F)c1)c1nc(-c2ccoc2)cs1 (stereo not drawn),.,-14%,.,.,.,.,.,.,.,.
Cc1ccc(C(=O)c2c(C)oc3c2C(=O)C(=O)c2ccccc2-3)cc1,32µM*,?,18µM*,45µM*,3.5µM*,?,1.5*,4µM*,?,5.6µM*
CCOc1ccc(/C=C/[N+](=O)[O-])c2ccccc12,-31%,3.4µM*,-19%,?,20µM*,-1%,6.7*,?,?,?
O=C(CCn1c(=O)oc2ccccc21)NCc1ccc2c(c1)OCO2,5%,2%,30%,8%,-16%,34%,.,.,.,.
Nc1ccccc1Sc1nc2ccccc2[nH]1,40µM*,13µM*,?,28µM*,20µM*,?,21*,14µM*,6%,7%
O=C(O)c1ccc(C=C(c2nc3ccccc3s2)c2nc3ccccc3s2)cc1,?,30µM*,-14%,?,?,-22%,13*,16µM*,23µM*,-25%
CCOc1ccc(NC(=O)Nc2cc(C(=O)O)ccc2N2CC3CC(C2)c2cccc(=O)n2C3)cc1 (stereo not drawn),-9%,?,8%,-23%,-3%,.,.,.,.,.
CCN(c1ccccc1)S(=O)(=O)c1ccc(NC(=O)c2nc(S(C)(=O)=O)ncc2Cl)cc1,-33%,17µM*,4%,?,40µM*,.,13*,?,?,16µM*
C=Cc1cnc([N+](=O)[O-])n1C,.,-28%,.,.,.,.,.,.,.,.
N#CC1=C(N)C(C#N)(C#N)C(c2cccnc2)C2CC(c3ccccc3)CC=C12 (stereo not drawn),-37%,27µM*,40%,-8%,25µM*,-1%,?,8.9µM*,?,-16%
COc1cccc(C(=O)N(c2ccc(C)cc2)C2C=CS(=O)(=O)C2)c1 (stereo not drawn),-14%,-1%,53%,-17%,2%,.,.,.,.,.
O=S(=O)(NCCc1ccc(Cl)cc1)c1cccc2cccnc12,3%,-13%,32%,-6%,-18%,.,.,.,.,.
COc1ccc(/C=C/C(=O)c2ccc(C)c([N+](=O)[O-])c2)cc1O,?,-25%,-22%,?,35µM*,-14%,11*,7.9µM*,?,?
COc1ccccc1CC(=O)NCc1ccc2c(c1)OCO2,-8%,-4%,26%,-18%,-14%,9%,.,.,.,.
SMILES,BAZ2B inh,PLK1 PBD inh,HP1b binding inh,JMJD2A Tudor,VDR inh,L3MBTL1 block,VDR inh confirm,VDR FP,VDR bla,VDR cytotox
O=C(CCS(=O)(=O)c1nc(-c2ccc3c(c2)OCO3)cc(C(F)(F)F)n1)Nc1ccc(Br)cc1,2%,.,41%,7%,13µM*,.,3.2*,3.5µM*,23µM*,?
CCOc1cc(/C=C2\N=C(C)OC2=O)cc(Cl)c1OCC(=O)OC,.,0%,-20%,-10%,45µM*,.,9.5*,?,-2%,10%
Cc1cc(C)nc(S/C=C/C(=O)c2ccccc2F)n1,-17%,4.7µM*,37%,?,?,-2%,2*,1.6µM*,16µM*,17µM*
CSC(=NCc1ccc(F)cc1)NS(=O)(=O)c1cccs1,7%,-15%,69%,-9%[57.1 µM],3%,6%,.,.,.,.
Fc1cc(F)cc(Nc2nc(NC3CCCC3)nc(C3CO3)n2)c1 (stereo not drawn),.,.,.,-22%,.,.,.,.,.,.
Cc1ccc(OCCC(=O)NNC(=O)c2nn(C)c(=O)c3ccccc23)cc1,3%,6%,25%,-7%,5%,0%,.,.,.,.
CCN(Cc1ccccc1)c1ccc(Br)cn1,.,.,.,88%,.,.,.,.,.,.

# Bioassay records from PubChem.
